# From the supplement of paper PMC10670038
# Counter-ions that a name gives are not always drawn. ± gives the standard deviation of the averaged measurements. In all, about 2,000 compounds were measured (“relative cell viability vs DMSO, compound alone”: median about 1.1, lowest 2% from about 0.29 on). This is one part of a sample in which the lowest values are shown more often than they occur.
# System: TE10
# Experiment: relative cell viability vs DMSO, compound alone (fraction); TE10 is an esophageal squamous carcinoma line; higher = less cytotoxic
# Conditions: 2 µM; 48 h
# Experimental: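 TE10 ESCC cells (1,000/well, 384-well plates) were treated with Selleck bioactive library compounds at 2 uM alone for 48 h. Viability was read by CellTiter-Glo and expressed relative to DMSO wells. Two technical replicates (A, B).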
row,Compound,relative cell viability
1,C[N+]1(C)CCC(=C(c2ccccc2)c2ccccc2)CC1 [Diphemanil Methylsulfate],0.918 ± 0.097
2,OCCOCCN1CCN(C2=Nc3ccccc3Sc3ccccc32)CC1 [Quetiapine Fumarate],1.079 ± 0.0073
3,Cc1cc(/C=C2/SC(=S)NC2=O)c(C)n1-c1cccnc1 [Optovin],1.06 ± 0.031
4,C[C@@H](O)[C@H]1C(=O)N2C(C(=O)OCOC(=O)C(C)(C)C)=C(SC3CN(C4=NCCS4)C3)[C@H](C)[C@H]12 [Tebipenem Pivoxil],1.14 ± 0.037
5,C[C@@]12C[C@@]3(O)O[C@@H](O1)[C@]1(COC(=O)c4ccccc4)[C@H]3C[C@@]12O[C@@H]1O[C@H](CO)[C@@H](O)[C@H](O)[C@H]1O [Paeoniflorin],1.04 ± 0.029
6,CN(C)c1ccc(C(=O)NCCCCCCC(=O)NO)cc1,0.627 ± 0.043
7,CC(C=CC(=O)NO)=CC(C)C(=O)c1ccc(N(C)C)cc1 (configuration not stated) [Trichostatin A (TSA)],0.0876 ± 0.0041
8,COC1C(O)CC(=O)OC(C)CC=CC=CC(OC2CCC(N(C)C)C(C)O2)C(C)CC(CC=O)C1OC1OC(C)C(OC2CC(C)(O)C(O)C(C)O2)C(N(C)C)C1O (configuration not stated) [Spiramycin],1.11 ± 0.04
9,C[C@H](CCC(=O)O)[C@H]1CC[C@H]2[C@@H]3[C@@H](O)C[C@@H]4C[C@H](O)CC[C@]4(C)[C@H]3CC[C@]12C [Ursodiol],0.96 ± 0.08
10,COCCCOc1cc(C[C@@H](C[C@H](N)[C@@H](O)C[C@H](C(=O)NCC(C)(C)C(N)=O)C(C)C)C(C)C)ccc1OC [Aliskiren Hemifumarate],1.19 ± 0.037
11,COc1ccc(-c2ccc3c(N4CCOC[C@@H]4C)nc(N4CCOC[C@@H]4C)nc3n2)cc1CO,0.4942 ± 0.0022
12,N#CC(=Cc1ccc(O)c(O)c1)C(=O)NCc1ccccc1 [AG-490 (Tyrphostin B42)],1.196 ± 0.001
13,C[C@H](NC(=O)/C(C#N)=C/c1cccc(Br)n1)c1ccccc1,1.14 ± 0.032
14,CCC[C@H](NC(=O)/C(C#N)=C/c1cccc(Br)n1)c1ccccc1 [Degrasyn (WP1130)],0.206 ± 0.019
15,COc1c(C)c(C(=O)c2ccc(N)c(C(=O)O)c2)n2ccccc12,1.04 ± 0.041
16,N#C[C@@H]1C[C@@H]2C[C@@H]2N1C(=O)[C@@H](N)C12CC3CC(CC(O)(C3)C1)C2 [Saxagliptin],1.02 ± 0.083
17,O=C1c2ccccc2-c2n[nH]c3cccc1c23,1.27 ± 0.0019
18,CCN=C1N[C@@H]2[C@@H](O)[C@H](O)[C@@H](CO)O[C@@H]2S1 [Thiamet G],1.04 ± 0.037
19,OCc1ccc(-c2ccc(-c3ccc(CO)s3)o2)s1,0.0807 ± 0.0069
20,Cc1c(Cc2ccc3ccccc3n2)c2cc(F)ccc2n1CC(=O)O,1.08 ± 0.054
21,CCOC(=O)[C@H](CCc1ccccc1)N[C@H]1CCCN2CCC[C@@H](C(=O)O)N2C1=O [Cilazapril Monohydrate],1.011 ± 0.004
22,Nc1ncnc2c1ncn2[C@@H]1O[C@H](CO)[C@@H](O)[C@@H]1O [Vidarabine],1.08 ± 0.033
23,Nc1nc(F)nc2c1ncn2[C@@H]1O[C@H](CO)[C@@H](O)[C@@H]1O [Fludarabine],0.291 ± 0.0055

row,Compound,relative cell viability
1,Nc1nc(F)nc2c1ncn2[C@@H]1O[C@H](COP(=O)(O)O)[C@@H](O)[C@@H]1O [Fludarabine Phosphate],0.214 ± 0.058
2,Nc1nc2c(ncn2[C@@H]2O[C@H](CO)[C@@H](O)[C@H]2O)c(=O)[nH]1 [Guanosine],1.06 ± 0.032
3,Nc1nc(Cl)nc2c1ncn2[C@@H]1O[C@H](CO)[C@@H](O)[C@@H]1F [Clofarabine],0.932 ± 0.038
4,Nc1ncnc2c1ncn2[C@@H]1O[C@H](CO)[C@@H](O)[C@H]1O [Adenosine],1.165 ± 0.0028
5,CCN(CC)CCOC(=O)c1ccc(N)cc1Cl [Chloroprocaine HCl],1.15 ± 0.027
6,Nc1nc2c(ncn2COC(CO)CO)c(=O)[nH]1 [Ganciclovir],1.069 ± 0.0057
7,O=C(/C=C/N1C[C@H]2C[C@@H]1CN2c1ccccn1)c1ccccc1O,1.06 ± 0.02
8,COc1ccc(-n2nc(C(N)=O)c3c2C(=O)N(c2ccc(N4CCCCC4=O)cc2)CC3)cc1 [Apixaban],1.1 ± 0.027
9,Cc1coc2c1C(=O)C(=O)c1c-2ccc2c(C)cccc12 [Tanshinone I],1.11 ± 0.051
10,CO[C@H]1/C=C/O[C@@]2(C)Oc3c(C)c(O)c4c(O)c(c(/C=N/N5CCN(C)CC5)c(O)c4c3C2=O)NC(=O)/C(C)=C\C=C\[C@H](C)[C@H](O)[C@@H](C)[C@@H](O)[C@@H](C)[C@H](OC(C)=O)[C@@H]1C [Rifampin],1.049 ± 0.003
11,COc1cc(-c2ncn(/C=C\C(=O)OC(C)C)n2)cc(C(F)(F)F)c1,0.26 ± 0.011
12,O=C(/C=C\n1cnc(-c2cc(C(F)(F)F)cc(C(F)(F)F)c2)n1)NNc1cnccn1,0.2768 ± 0.0027
13,O=C(/C=C/n1cnc(-c2cc(C(F)(F)F)cc(C(F)(F)F)c2)n1)N1CC(F)(F)C1,0.473 ± 0.06
14,O=C(/C=C\n1cnc(-c2cc(C(F)(F)F)cc(C(F)(F)F)c2)n1)NNc1ccccn1 [Verdinexor (KPT-335)],0.3315 ± 0.0025
15,CCN(CC)CCNC(=O)c1c(C)[nH]c(/C=C2\C(=O)Nc3ccc(F)cc32)c1C [Sunitinib Malate],1.11 ± 0.037
16,CCN(CC)CCNC(=O)c1c(C)[nH]c(/C=C2\C(=O)Nc3ccc(F)cc32)c1C [Sunitinib],1 ± 0.095
17,Cc1[nH]nc2ccc(-c3cncc(OC[C@@H](N)Cc4ccccc4)c3)cc12,0.5847 ± 0.0027
18,C[C@]12CC[C@H](O)CC1=CC[C@@H]1[C@@H]2CC[C@]2(C)C(n3cnc4ccccc43)=CC[C@@H]12 [Galeterone],1.06 ± 0.14
19,CO[C@H]1C[C@@H]2CC[C@@H](C)[C@@](O)(O2)C(=O)C(=O)N2CCCC[C@H]2C(=O)O[C@H]([C@H](C)C[C@@H]2CC[C@H](n3cnnn3)[C@H](OC)C2)CC(=O)[C@H](C)/C=C(\C)[C@@H](O)[C@@H](OC)C(=O)[C@H](C)C[C@H](C)/C=C/C=C/C=C/1C [Zotarolimus(ABT-578)],0.888 ± 0.073
20,CC(=O)Oc1cccc2c1C(=O)c1c(OC(C)=O)cc(C(=O)O)cc1C2=O [Diacerein],1.11 ± 0.023
21,C=CC(=O)N1CC(=Cc2ccc([N+](=O)[O-])cc2)C(=O)C(=Cc2ccc([N+](=O)[O-])cc2)C1,0.0554 ± 0.0028
22,CC1(C)C=C(CN2C/C(=C\c3ccc(F)cc3)C(=O)/C(=C/c3ccc(F)cc3)C2)C(C)(C)N1O,0.8405 ± 0.0057
23,CNC(=O)c1c(F)cccc1Nc1nc(Nc2cc3c(cc2OC)CCN3C(=O)CN(C)C)nc2[nH]ccc12,1.06 ± 0.052

row,Compound,relative cell viability
1,CC[C@@H](C)Nc1cc(C(=O)N[C@H]2C[C@H]3CC[C@@H](C2)N3c2ccc(C(=O)C3CC3)cn2)c(C)cc1C(N)=O,0.449 ± 0.023
2,O=C(O)c1cc(/N=N/c2ccc(S(=O)(=O)Nc3ccccn3)cc2)ccc1O [Sulfasalazine],1.04 ± 0.026
3,CCc1nc(-c2cccc(C)c2)c(-c2ccnc(NC(=O)c3ccccc3)c2)s1,1.0779 ± 0.0008
4,Cc1ccc([N+](=O)[O-])cc1S(=O)(=O)N(C)/N=C/c1cnc2ccc(Br)cn12,0.287 ± 0.012
5,COc1cc(C(C)=O)ccc1O [Apocynin],1.07 ± 0.059
6,CCCCOc1c(C(=O)c2c(F)cc(C)cc2F)c[nH]c2nncc1-2,0.904 ± 0.014
7,CCOC(=O)CCNc1cc(N2CCc3ccccc3CC2)nc(-c2ccccn2)n1,0.957 ± 0.1
8,CNC[C@@H](O)c1ccc(O)c(O)c1 [L-Adrenaline],1.06 ± 0.028
9,COCC[n+]1c2c(n(Cc3cnccn3)c1C)C(=O)c1ccccc1C2=O [YM155 (Sepantronium Bromide)],0.0556 ± 0.0047
10,CC1(C)S[C@@H]2[C@H](NC(=O)[C@H](NC(=O)N3CCNC3=O)c3ccccc3)C(=O)N2[C@H]1C(=O)O [Azlocillin sodium salt],1.09 ± 0.026
11,CC(C)(OCc1nn(Cc2ccccc2)c2ccccc12)C(=O)O [Bindarit],1.1 ± 0.053
12,C=C[C@]1(C)C[C@@H](OC(=O)CS[C@@H]2C[C@H]3CC[C@@H](C2)N3C)[C@]2(C)[C@H](C)CC[C@]3(CCC(=O)[C@H]32)[C@@H](C)[C@@H]1O [Retapamulin],1.29 ± 0.028
13,CCC[C@@H]1C[C@@H](C(=O)N[C@@H]([C@H]2O[C@H](SC)[C@H](O)[C@@H](O)[C@H]2O)[C@@H](C)O)N(C)C1 [Lincomycin HCl],1.12 ± 0.073
14,CCC(=O)Nc1cccc(Oc2nc(Nc3ccc(N4CCN(C)CC4)cc3OC)ncc2Cl)c1,1.16 ± 0.059
15,Clc1ccc(Nc2nnc(Cc3ccncc3)c3ccccc23)cc1 [Vatalanib (PTK787) 2HCl],1.16 ± 0.022
16,Cc1[nH]c2ccccc2c1CCNC(=O)c1cccs1,1.08 ± 0.069
17,Cc1[nH]c2ccccc2c1CCNCc1ccc(/C=C/C(=O)NO)cc1 [Panobinostat (LBH589)],0.0672 ± 0.00084
18,CN(C)Cc1ccc(S(=O)(=O)n2ccc(/C=C/C(=O)NO)c2)cc1 [Resminostat],0.908 ± 0.028
19,COc1ccc(-c2coc3cc(O)ccc3c2=O)cc1 [Formononetin],0.901 ± 0.044
20,O=C(O)c1ccc(C=C2SC(=S)N(c3cccc(C(F)(F)F)c3)C2=O)cc1,1.04 ± 0.026
21,O=C(CCCN1CC=C(n2c(=O)[nH]c3ccccc32)CC1)c1ccc(F)cc1 [Droperidol],1.08 ± 0.044
22,NC(=O)N/N=C/c1ccc([N+](=O)[O-])o1 [Nitrofural],1.02 ± 0.057
23,Cc1ccc(S(=O)(=O)c2ccc([N+](=O)[O-])o2)cc1,0.286 ± 0.0092

row,Compound,relative cell viability
1,COc1ccc(/C=C/C(=O)C2(C(=O)/C=C/c3ccc(OC)c(OC)c3)CCCCC2)cc1OC,0.726 ± 0.088
2,Cc1c(F)cc(C(=O)NC2CC2)cc1-c1ccc(C(=O)NCC(C)(C)C)cn1,0.959 ± 0.18
3,Cc1c(Nc2ncccc2C(=O)O)cccc1C(F)(F)F [Flunixin Meglumin],0.994 ± 0.028
4,COc1cc2c(cc1OC)CN(CCc1ccc(NC(=O)c3cccc4c(=O)c5cccc(OC)c5[nH]c34)cc1)CC2,1.03 ± 0.056
5,CNCCc1ccccn1 [Betahistine 2HCl],0.903 ± 0.18
6,COC1=CC(=O)C[C@@H](C)[C@]12Oc1c(Cl)c(OC)cc(OC)c1C2=O [Griseofulvin],1.12 ± 0.06
7,O[C@@H](COc1cccc2ncccc12)CN1CCN(C2c3ccccc3[C@@H]3[C@H](c4ccccc42)C3(F)F)CC1 (some centres not stated),1.14 ± 0.082
8,CCn1c(N)c(C(=O)NC)c(=O)c2ccc(C#CC(C)(O)COC)nc21 (configuration not stated),0.979 ± 0.17
9,CN(Cc1cnc2nc(N)nc(N)c2n1)c1ccc(C(=O)N[C@@H](CCC(=O)O)C(=O)O)cc1 [Methotrexate],0.143 ± 0.0081
10,Cc1nc(=O)c2cc(CN(C)c3ccc(C(=O)N[C@@H](CCC(=O)O)C(=O)O)s3)ccc2[nH]1 [Raltitrexed],1.07 ± 0.086
11,C#CCC(Cc1cnc2nc(N)nc(N)c2n1)c1ccc(C(=O)N[C@@H](CCC(=O)O)C(=O)O)cc1 (some centres not stated) [Pralatrexate],0.1336 ± 0.00088
12,CC(C)c1cnn2c(NCc3ccccc3)cc(NCCCCCCN)nc12,1.08 ± 0.063
13,CNC(=O)CN1CCC(Oc2cc3c(Nc4cccc(Cl)c4F)ncnc3cc2OC)CC1 [AZD8931 (Sapitinib)],1.21 ± 0.015
14,Cc1c(C(N)=O)cc([N+](=O)[O-])cc1[N+](=O)[O-] [Dinitolmide],1.0978 ± 0.00018
15,Cc1ccccc1C(C(=O)NC1CCCCC1)N(C(=O)Cn1ccnc1C)c1cccc(F)c1 (configuration not stated),0.989 ± 0.22
16,CCCCCCCCCCCCCCCC[N+](C)(C)C [Cetrimonium Bromide (CTAB)],1.05 ± 0.039
17,CC1=NN(c2ccc(C(=O)O)cc2)C(=O)C1=Cc1ccc(-c2cc(C)c(C)cc2[N+](=O)[O-])o1,1.04 ± 0.022
18,Nc1nc(CC(=O)Nc2ccc(CCNC[C@H](O)c3ccccc3)cc2)cs1 [Mirabegron],0.954 ± 0.11
19,NC(=O)c1cccc(-c2cccc(OC(=O)NC3CCCCC3)c2)c1,1.17 ± 0.024
20,CC#CC(=O)Nc1ccc2ncnc(Nc3cccc(Br)c3)c2c1,0.773 ± 0.043
21,CN(C)c1ccc(C(=C2C=CC(=[N+](C)C)C=C2)c2ccc(N(C)C)cc2)cc1 [Crystal Violet],0.278 ± 0.006
22,CN(C)C(=O)c1cc2cnc(Nc3ccc(N4CCNCC4)cn3)nc2n1C1CCCC1,1.147 ± 0.008
23,Nc1c(CC(=O)O)cccc1C(=O)c1ccc(Br)cc1 [Bromfenac Sodium],1.09 ± 0.046
